The record followed here is PubChem BioAssay (NCI).

Molecules are shown by their SMILES. This is part of a sample that, as a whole, favours compounds with a hit. Of some 83,000 tested, about 20% had one in any assay.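 Interpretation: 100, growth as untreated; towards 0, rising growth inhibition; 0, no net growth; 0 to -100, cell death. Compounds scoring below 10 were considered active.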 Values without a mark were called inactive. Active and inactive are the calls of the source.

In the assay the test system is HCT-116 colon. Put plainly: NCI-60 one-dose screen, 48 h (100 = growth as untreated, 0 = no growth, -100 = all killed). The conditions noted are these: 10 µM unless noted. The protocol:
Growth inhibition of the HCT-116 human tumor cell line is measured as a screen for anti-cancer activity. Cells are grown in 96 well plates and exposed to the test compound for 48 hours. Compounds are tested at a single concentration, which is 10^-5 M for most compounds. The reported endpoint is percent growth (GI% or GIPRCNT), where numbers from 0 - 100% represent growth inhibition, and numbers from -100% - 0 represent cell death. For example, a value of 40 represents 60% growth inhibition. A value of 0 means no net growth occurred over the course of the experiment. A value of -40 indicates 40% of cells at the beginning of the experiment died by the end of the experiment. A value of -100 means all cells are dead at the end of the experiment.
NCI-60 Human Tumor Cell Lines Screen was performed using the standard one-dose NCI protocol, which is described in more detail at https://dtp.cancer.gov/discovery_development/nci-60/default.htm.
Compounds with GIPRCNT values below 10 were considered active. Activity score was based on GIPRCNT using the following formula: […]
Score is 0 for GIPRCNT values of 100 or above, 50 for GIPRCNT values of 0, and 100 for GIPRCNT values of -100.
With `C[C@H](C(=O)N(CCc1ccc(Cl)c(Cl)c1)Cc1cncs1)[C@@H]1CC[C@H](C[C@H](C)n2cc(CN3CCC(c4ccc(Cl)cc4)CC3)nn2)O1`, the growth is 92.5%.

With `O=C1Nc2ccccc2C1(c1c[nH]c2ccccc12)c1c[nH]c2ccccc12`, the growth is 36.6%.

For `O=[N+]([O-])c1cc(NS(=O)(=O)c2ccccc2)ccc1NS(=O)(=O)c1ccccc1`, the growth was 87.1%.

Consider `O=C(NNC(=O)c1nc2cc(F)ccc2n2cccc12)c1cnccn1`, for which the growth was 32.4%.

Consider `O=C(C1CCCCC1)[C@@H]1[C@]2(C(=O)NC3CCCCC32)[C@@H]2CCCN2[C@@]12C(=O)NC1CCC(Cl)CC12` (stereo not given in full), for which the growth was -91.2% [100 µM] (active).

Regarding `CC(C)N1C(=O)/C(=c2\sc3n(c2=O)C2C(NN=3)N(C)C(=O)N2C)c2ccccc21` (stereo not given), the growth was 51.4%.

Consider `O=C1c2ccccc2C(=O)C1c1ccc(Br)cc1`, for which the growth is 92.4%.

On to `COc1ccc(Oc2nc(Nc3ccc(N4CCOCC4)cc3)ncc2NC(=O)Nc2cc(OC)cc(OC)c2)cc1`, for which the growth is -55.5% (active).

On to `Cc1ccc2c(-c3nnc(N)s3)cc(=O)oc2c1C`, for which the growth is 95.6%.

`COc1ccc(N2CCC(=S)NC2=S)cc1`: the growth was 104%.

`COC(=O)c1c2c(c(C)[n+]([O-])c1C)C(=O)C(NCc1ccc(OC)cc1)=CC2=O`: the growth is 3.89% (active).

With `C=C(C)[C@@H]1CC[C@]2(COC(C)=O)CC[C@]3(C)[C@H](CC[C@@H]4[C@@]5(C)CCCN(C(C)=O)C(C)(C)[C@@H]5CC[C@]43C)[C@@H]12`, the growth is -35.7% (active).

On to `Cc1ccnc(Nc2ccc([N+](=O)[O-])c(NCCN3CCOCC3)n2)c1`, for which the growth is -12.9% (active).

On to `O=C(Nc1ccccc1N1CCCC1=O)c1oc2ccc(F)cc2c1-c1cnn(-c2ccccc2)c1`, for which the growth is 23.8% [50 µM].

`CCCCCN(CCCCC)CC(O)c1cc(C)c2ccc3cc(C(C)C)ccc3c2c1` (stereo not given): the growth is -84.8% (active).

Regarding `N#Cc1cccc(C2C3=C(COC3=O)N(CCO)c3cc4c(cc32)OCO4)c1` (stereo not given), the growth is 17%.

Turning to `CCN(CC)CCCOc1ccc2ncnc(Nc3ccc(Oc4cccc(C(F)(F)F)c4)c(Cl)c3)c2c1`, the growth is -10.1% (active).

Regarding `N#Cc1c(-c2ccccc2)nc(SCC(O)CN2CCOCC2)nc1N1CCOCC1` (stereo not given), the growth is 57.5%.

Take `CC/C=C\CCC/C=C1/C(=O)C=C[C@@H]1C/C=C\CCCC(=O)OC`: the growth was -52.4% (active).

Turning to `COc1cc(OC)c(/C=C/C(=O)c2c(O)cc(OC)c(C3CCN(C)CC3)c2OC)c(OC)c1`, the growth was -100% (active).

For `O=C(CCSc1nnc2n(Cc3ccccc3)c(=O)c3c4c(sc3n12)CCCC4)N1CCN(c2ccccc2)CC1`, the growth was 100%.

Consider `NC(=O)c1c(NC(=O)c2cccc(C(F)(F)F)c2)sc2c1CCC(=O)C2`, for which the growth was -28.2% (active).

For `C=C1C(=O)O[C@H]2[C@H]1CC/C(COC(=O)/C=C\C(=O)NCc1ccc(Cn3c(=O)sn(CCCl)c3=O)cc1)=C\CC[C@@]1(C)O[C@@H]21`, the growth is 68.7%.

Regarding `CCCn1cnc2c(c1=N)C(c1ccc(F)cc1)c1sc3c(F)cccc3c1O2` (stereo not given), the growth was 36.3%.

For `O=C(CN1CCCCCC1)Nc1nc2ccc(NCc3ccc(Cl)cc3)cc2s1`, the growth is 75.8%.

Consider `O=C(O)c1ccc(-c2ccc(/C=N/Nc3nc(Nc4ccccc4)nc(N4CCCCC4)n3)o2)cc1`, for which the growth was 57.8%.

In the case of `CC1(C)NCCC[C@]2(C)[C@H]3CC[C@H]4[C@H]5[C@H](C(=O)/C=C/c6cccnc6)CCC[C@]5(CO)CC[C@@]4(C)[C@]3(C)CC[C@@H]12`, the growth was 37.2%.

On to `COCCn1cc(-c2csc(-c3c[nH]c4ccc(Br)cc34)n2)c2cccnc21`, for which the growth is 24.2%.

With `Cc1cccc(N2CCC(=O)NC2=S)c1`, the growth was 93.2%.

`C=C(C)[C@@H]1CCC[C@]2(C(=O)O)CC[C@]3(C)[C@@H](CC[C@@H]4[C@@]5(C)C/C(=C/c6ccncc6)C(=O)C(C)(C)[C@@H]5CC[C@]43C)[C@@H]12`: the growth is 4.88% (active).

Consider `Cc1cc2c(cc1C)N(C(=O)CCl)CC(=O)N2`, for which the growth is -10.9% (active).

With `O=C(c1c[nH]c2ccccc12)c1n[nH]c(=S)n1-c1cccc(Br)c1`, the growth is 89.7%.

For `COc1cccc(C(=O)NNc2nc(Cl)nc(Cl)n2)c1`, the growth is 108%.

Consider `CCOC(=O)c1c(C)c2c(n1Cc1ccccc1)CSCC2=O`, for which the growth is -17.5% [100 µM] (active).

Regarding `CCCCNC(=O)Oc1ccc(/C(=C(/C)Cc2ccc(OC)cc2)c2ccc(OCCN3CCCCCC3)cc2)cc1`, the growth is 54.9%.

Regarding `Cc1ccc(-c2nc(-c3cn(C)c4ncccc34)cs2)cc1`, the growth was -73.1% [100 µM] (active).

Regarding `O=C1/C(=C2\SC(=S)N(C3CC3)C2=O)SC(=S)N1C1CC1`, the growth is 100%.

`CCCCNC(=O)c1cc([N+](=O)[O-])cc(C2CCCCC2)c1O`: the growth was 27.8%.

For `CNC1=CC(=O)c2c(C(=O)OC)c(C)[n+]([O-])c(C)c2C1=O`, the growth is 16%.

On to `CCCCCCCCCCCCCCCCCCOc1ccccc1CC(=O)NCC[N+]1(C)CCCCC1`, for which the growth was 57.4%.
